# This is a sample that favours compounds with a hit; in the whole collection about 21% have one here.
# DRD3 agonist = qHTS of D3 Dopamine Receptor Agonist: qHTS. D(3) dopamine receptor (Homo sapiens), P35462. D3R DiscoveRx beta-arrestin cells, luminescence, 90 min. max activation, %. 410,000 tested, 0.58% active. AID 652048, 2013; in the data active = max activation above about 30%; also: 0% is about no effect
# Target sequence (P35462 whole entry, looked up): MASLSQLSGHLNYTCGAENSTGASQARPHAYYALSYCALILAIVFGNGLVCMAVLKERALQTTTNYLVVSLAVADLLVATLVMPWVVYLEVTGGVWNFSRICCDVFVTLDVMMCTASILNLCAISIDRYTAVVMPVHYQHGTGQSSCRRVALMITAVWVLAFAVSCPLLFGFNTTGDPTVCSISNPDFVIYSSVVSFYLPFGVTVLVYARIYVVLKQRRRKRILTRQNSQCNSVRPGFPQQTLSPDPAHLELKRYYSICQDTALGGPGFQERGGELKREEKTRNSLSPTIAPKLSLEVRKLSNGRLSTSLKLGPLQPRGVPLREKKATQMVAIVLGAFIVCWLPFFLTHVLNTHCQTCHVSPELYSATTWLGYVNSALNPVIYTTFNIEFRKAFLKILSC
#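 Cells at 1500/well, incubated overnight, then treated with pinned compounds (dopamine as control) for 90 min at 37 degrees C. DiscoveRx reagent added for 30 - 60 minutes at room temperature; luminescence read.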
# IL1B secr inh = qHTS for Inhibitors of Inflammasome Signaling: IL-1-beta AlphaLISA Primary Screen; THP-1 LPS/ATP IL-1B secretion, AlphaLISA, 16 h; hits give low values; activity change, % at 57.5 µM; 360,000 tested, 4.7% active; AID 743279, 2014; in the data active = activity change below about -50%; inconclusive = mostly about -30% to -49%; also: % is scaled to controls: 0 for no effect and ±100 for the full control effect
#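 THP-1 cells pretreated 1 hr with compounds (up to 57.5 uM final), then stimulated with LPS (250 ng/mL final) plus ATP (1.25 mM final); secreted IL-1B measured by AlphaLISA after 16 hr, decreased signal indicating inhibition.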
# TDP1 cell CPT = qHTS for Inhibitors of human tyrosyl-DNA phosphodiesterase 1 (TDP1): qHTS in cells in presence of CPT; AID 686979, 2013; chicken DT40 Tdp1-/-;hTDP1 cells + 20 nM CPT, ATP luminescence, 48 h; 420,000 tested, 12% active; Potency, µM (top dose mostly 46.2 µM), for inactives: at the top dose activity change, negative = growth inhibition, most hits filed as inhibitors; also: potency is read from the fitted curve at half-maximal effect; % is scaled to controls: 0 for no effect and ±100 for the full control effect; nearly all actives have a fitted effect of over 55% in size
#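 Chicken DT40 Tdp1-/- cells complemented with human TDP1, 400 cells/well, exposed to compounds plus 20 nM camptothecin for at least 48 h at 37 C; viability read as ATP content by CellTiter-Glo luminescence.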
# D3 antag = qHTS of D3 Dopamine Receptor Antagonist: qHTS. D(3) dopamine receptor (Homo sapiens), P35462. max response, negative = inhibition, %. AID 652054, 2013. D3R cells, DiscoveRx beta-arrestin luminescence, antagonist mode; hits give low values. 360,000 tested, 2.5% active; in the data active = max response below about -50%; inconclusive = no clear call, values can overlap the other calls; also: % is scaled to controls: 0 for no effect and ±100 for the full control effect
#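 Cells expressing the human receptor were seeded at 1500 cells/well, incubated overnight at 37 degrees C in 5% CO2, then exposed to library compounds with dopamine controls for 90 minutes at 37 degrees C before luminescent detection.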
# DT40 TDP1 no CPT = qHTS for Inhibitors of human tyrosyl-DNA phosphodiesterase 1 (TDP1): qHTS in cells in absence of CPT. DT40 Tdp1-/- hTDP1 cells, no CPT, ATP luminescence, 48 h. Potency, µM (doses to about 46.2 µM), without a hit: at the top dose activity change, negative = growth inhibition, most hits filed as inhibitors. 420,000 tested, 15% active. AID 686978, 2013; also: potency is read from the fitted curve at half-maximal effect; % is scaled to controls: 0 for no effect and ±100 for the full control effect; nearly all actives have a fitted effect of over 55% in size
#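 Growth kinetics read by CellTiter-Glo luminescence after ≥48 hr at 37 °C. Cells: DT40 Tdp1-/- stably carrying human TDP1, 400 per well, compound exposure in the absence of CPT (DMSO vehicle).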
# ClpP mod = qHTS Assay for Activators of ClpP; purified B. subtilis ClpP, FRET peptide cleavage, 20 min; 340,000 tested, 1.9% active; ATP-dependent Clp protease proteolytic subunit (Bacillus subtilis (strain 168)), P80244; Potency, µM (top dose mostly 57.5 µM), for inactives: at the top dose activity change, negative = active; active = well fitted falling curve with a large enough effect; inconclusive = small, poorly fitted or top-dose-only effect; inactive = no such curve, though single readings can be large or run the other way; also: potency is read from the fitted curve at half-maximal effect; the source files actives as falling curves though it sought activators and does not explain the sign; nearly all actives have a fitted effect of over 65% in size
# Target sequence (P80244 whole entry, looked up): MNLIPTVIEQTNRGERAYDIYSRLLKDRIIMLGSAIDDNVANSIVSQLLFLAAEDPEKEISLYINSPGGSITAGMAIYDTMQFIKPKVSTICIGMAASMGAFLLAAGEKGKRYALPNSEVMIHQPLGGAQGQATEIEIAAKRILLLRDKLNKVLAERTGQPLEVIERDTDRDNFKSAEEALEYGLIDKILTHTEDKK
#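 FRET quenching reversal measured ClpP activation: 10 microg/mL B. subtilis ClpP at pH 8 with the FRET-FV decapeptide, read at 430 nm after 320 nm excitation. The 20-min minus 0-min signal was scaled between DMSO/no-enzyme wells and ADEP (5.8 microM final).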
# * marks the source's active call; other numbers are inactive results; i = inactive; ? = inconclusive; · = not tested or not shown. Unless noted, calls follow the shape of the dose curve; as a rule, active = well fitted inhibition curve with a large enough effect; inconclusive = small, poorly fitted or top-dose-only effect; inactive = flat fitted curve, though single readings scatter.
SMILES,DRD3 agonist,IL1B secr inh,TDP1 cell CPT,D3 antag,DT40 TDP1 no CPT,ClpP mod
Cc1nnsc1S(=O)(=O)c1ccccc1,5,-9,14%,6,2%,·
CN1CCN(C(=O)CCN2C(=O)/C(=C\c3ccc(F)cc3)SC2=S)CC1,-4,-99*,18µM*,-7,15µM*,2%
COc1cc(-c2noc(C3CCCN(C(=O)c4c(F)cccc4F)C3)n2)cc(OC)c1OC (stereo not drawn),1,-16,?,1,21µM*,0%
CCc1ccc(-c2nn(CC(=O)Nc3ccccc3C)c3c2cnc2ccc(C)cc23)cc1,3,·,-1%,·,14%,-30%
CCN(C(=O)COC(=O)c1cc(-c2cccs2)nc2ccccc12)C1CCS(=O)(=O)C1 (stereo not drawn),4,-54*,-4%,5,-15%,4%
C[C@H](CO)N1C[C@H](C)[C@H](CN(C)S(=O)(=O)c2cccc(F)c2)Oc2cc(Br)ccc2S1(=O)=O,6,-16,26µM*,23,21µM*,-1%
Cc1nc(N2CCN(S(=O)(=O)c3ccccc3)CC2)c2c3c(sc2n1)CC(C)CC3 (stereo not drawn),-2,9,-23%,-7,?,-18%
Cn1c(C(=O)NCc2ccccc2Cl)cc2sc(Cl)cc21,-3,·,-2%,·,?,-2%
CN(Cc1ccccc1)c1ccc(-c2nc(-c3cccnc3)no2)cc1[N+](=O)[O-],-7,·,-6%,·,1%,0%
COc1ccc(CNC(=O)c2cc3c(=O)n(Cc4cccs4)ccc3nc2C)cc1,-10,·,?,·,-28%,14µM*
O=S(=O)(CCSc1nc2ccccc2o1)c1nc2ccccc2s1,-11,-99*,4.1µM*,-62*,3.7µM*,0%
Cc1cc(C)cc(NC(=O)Cn2c(-c3cncs3)nc3ccccc32)c1,-6,·,?,·,21µM*,?
CN(CC(=O)NCCc1ccc(S(N)(=O)=O)cc1)CC(=O)Nc1ccc(Cl)c(C(F)(F)F)c1,0,?,13µM*,-22,13µM*,-2%
CCCn1nc2cc(C(=O)N(CC)c3ccc(OC)cc3)ccc2c1OCC,49*,18,5%,3,-10%,5%
Cc1ccc(NC(=O)CSc2nnc3ccc4ccccc4n23)cc1,5,·,-25%,·,?,48%
CCC1CN(C(=O)N2CCC(C(=O)NCc3ccc(N(C)C)cc3)CC2)c2ccccc2O1 (stereo not drawn),8,·,16µM*,·,?,0%
O=C1c2ccccc2[C@@H]2C[C@H]3O[C@H]3CCN12,0,42,5%,4,-1%,-2%
Cc1cc(C)cc(NC(=O)C2CCCN(S(=O)(=O)c3cccc4nsnc34)C2)c1 (stereo not drawn),-15,·,18µM*,·,16µM*,1%
CCCc1cc(NCc2ccccn2)n2nc(C)c(-c3ccccc3)c2n1,3,22,0.58µM*,-27,0.92µM*,·
Nc1ccc(Oc2ccccc2-c2ccccc2)cc1,-8,-57*,5%,?,-27%,·
CCC1CCCCN1CCCNC(=O)c1c(C)oc2ncn(CC(C)C)c(=O)c12 (stereo not drawn),-6,·,2%,·,1%,-4%
COc1ccc(-c2cc(OC(=O)c3ccccc3C)c3c(C)oc(C)c3c(=O)c2)cc1,9,·,?,·,16µM*,1%
CCOc1ccc(OCc2ccc(C(=O)NC(C)C)o2)cc1,2,9,?,0,?,-8%
CC(C)(C)c1ccc(C(=O)N2CCCC2c2cccs2)cc1 (stereo not drawn),1,-99*,-17%,-8,?,0%
CCOC(=O)C1CCCN(C(=O)c2ccc(C(=O)c3ccccc3)cc2)C1 (stereo not drawn),-3,-12,-20%,-7,?,2%
SMILES,DRD3 agonist,IL1B secr inh,TDP1 cell CPT,D3 antag,DT40 TDP1 no CPT,ClpP mod
Cn1nc(C(=O)N2CCN(c3cccc(Cl)c3)CC2)c2c1-c1ccccc1S(=O)(=O)C2,0,-22,18µM*,37,?,-7%
O=S(=O)(c1ccccc1)c1nc(-c2ccc(F)cc2)oc1NCc1ccccc1,7,·,-19%,·,?,?
COc1cccc(N2CCN(C(=O)C3CCC(=O)N(C4CCCCCC4)C3)CC2)c1 (stereo not drawn),-8,i,15µM*,-21,18µM*,-4%
CSc1ccc(-c2nc3cccc(C)n3c2Nc2ccc3c(c2)OCO3)cc1,-4,·,?,·,18µM*,4%
COC(=O)c1ccccc1NC(=S)NC(=O)COc1ccccc1,-9,23,-18%,?,?,-1%
Cc1ccc(NC(=O)CNCC(c2ccccc2)N(C)C)cc1F (stereo not drawn),-12,-21,-11%,-28,-14%,-3%
O=C(NCc1ccccn1)c1ccccc1OCc1ccc(Cl)cc1Cl,1,-3,?,-11,?,0%
COc1ccc(N2C(=O)/C(=C/c3cccs3)NC2=S)cc1,5,-6,1.5µM*,-3,5.8µM*,0%
CCC(C)[C@H](NC(=O)[C@@H]1CSC2c3ccccc3C(=O)N21)C(=O)N1CCCCC1 (stereo partly drawn),4,-9,-23%,6,14%,0%
Cn1c(=O)oc2cc(S(=O)(=O)N3CCCC(C(=O)N4CCN(c5ccc(F)cc5)CC4)C3)ccc21 (stereo not drawn),8,·,7.3µM*,·,4.1µM*,1%
COc1cccc(NC(=O)/C=C/c2ccc([N+](=O)[O-])cc2)c1,-7,-24,-9%,-16,-26%,·
Cc1ccc(S(=O)(=O)N2[C@@H](c3cccc(Cl)c3)C(C(=O)OC(C)(C)C)=CC[C@H]2c2cccc(Cl)c2)cc1,-9,6,9.2µM*,0,12µM*,1%
Cc1ccc(S(=O)(=O)N2CCN(C(=O)CSc3ncn[nH]3)CC2)cc1,-7,0,-7%,10,-17%,1%
Cc1c(Nc2nc(-c3ccc(Cl)cc3)cs2)c(=O)n(-c2ccccc2)n1C,2,?,?,14,10µM*,-2%
Cn1c(C(=O)Nc2ccccc2)cc2sccc21,-11,8,-25%,23,-23%,1%
CC(Oc1ccccc1)C(=O)NNC(=O)c1ccccn1 (stereo not drawn),-1,36,10µM*,3,7.3µM*,2%
